Bioassay records deposited in PubChem by National Center for Advancing Translational Sciences (NCATS).
Rows were chosen to be rich in hits. Some 3.3% of all compounds tested hit in one or more screens of this group.
NS1 function inh = influenza NS1 inhibition | Potency, µM (titrated, usually from 46.1 µM), inactives show at the top dose activity, positive = more growth | 270,000 tested, 0.4% active | AID 2326; calls by dose curve; note: actives are rising curves; nearly all actives have a fitted effect of over 50% in size
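Recovery from NS1-induced slow growth read by OD600 in budding yeast switched to galactose assay medium (pH 6.0, -URA) at 1:100 dilution. Compound 23 nl per well; the matching strain lacking NS1 serves as control.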
Sm TGR inh = inhibitors of Schistosoma mansoni thioredoxin glutathione reductase; 360,000 tested, 3% active; Q962Y6; purified TGR, DTNB reduction, TNB absorbance 405 nm; Potency, µM (titrated, usually from 114 µM), inactives show at the top dose activity change, negative = inhibition, usual class: inhibitors; note: % is set by controls: 0 for no effect and ±100 for the full control effect; nearly all actives have a fitted effect of over 60% in size
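TGR 20 nM + NADPH 100 uM (dispensed conc.), cpd preinc 15 min RT; start with NADPH (500 uM addition) then DTNB (15 mM addition). Kinetic TNB absorbance, 405 nm filter. Four-parameter Hill fit across titration.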
LmPK inhibitor = inhibitors of Leishmania mexicana pyruvate kinase; Q27686; purified LmPK, Kinase-Glo ATP luminescence, 1 h; Potency, µM (titrated, usually from 57.5 µM), for the others: top-dose activity change, negative = inhibition, most hits filed as inhibitors; 290,000 tested, 0.37% active; note: % is set by controls: 0 for no effect and ±100 for the full control effect
Target sequence (Q27686 whole entry, looked up): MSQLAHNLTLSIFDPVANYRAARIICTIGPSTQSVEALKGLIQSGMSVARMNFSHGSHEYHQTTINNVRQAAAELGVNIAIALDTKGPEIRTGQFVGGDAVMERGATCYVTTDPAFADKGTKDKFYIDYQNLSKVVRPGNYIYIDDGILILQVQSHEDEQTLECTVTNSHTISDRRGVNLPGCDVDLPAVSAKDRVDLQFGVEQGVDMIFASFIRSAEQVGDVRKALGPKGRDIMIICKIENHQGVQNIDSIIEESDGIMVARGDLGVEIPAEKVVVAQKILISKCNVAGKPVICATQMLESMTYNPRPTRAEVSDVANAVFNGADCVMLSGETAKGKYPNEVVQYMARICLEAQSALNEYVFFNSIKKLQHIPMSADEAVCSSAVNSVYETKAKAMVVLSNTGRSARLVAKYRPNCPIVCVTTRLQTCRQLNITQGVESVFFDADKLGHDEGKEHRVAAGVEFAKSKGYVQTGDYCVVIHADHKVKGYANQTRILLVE
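Purified LmPK (0.1 nM) with 0.5 mM PEP and 0.1 mM ADP in imidazole buffer pH 7.2 with MgCl2/KCl, 1 h at room temperature. ATP formed was read by luciferase luminescence and normalized to no-enzyme and uninhibited controls.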
SARS PLP yeast = blocks SARS-CoV papain-like protease in a yeast assay; 330,000 tested, 0.19% active; S. cerevisiae expressing SARS-CoV PLpro, growth rescue; Potency, µM (doses to about 32.9 µM), without a hit: top-dose activity, positive = growth rescue, actives largely listed as activators; calls by dose curve; note: 0% is about no effect; nearly all actives have a fitted effect of over 55% in size
Tb PYK inh = blocks Trypanosoma brucei pyruvate kinase; Q57TT1; TbPYK enzyme, Kinase-Glo Plus ATP luminescence, 45 min; Potency, µM (titrated, usually from 76.8 µM), for the others: at the highest dose activity, negative = inhibition, hits mostly inhibitors; 410,000 tested, 0.12% active; note: % is set by controls: 0 for no effect and ±100 for the full control effect; nearly all actives have a fitted effect of over 50% in size
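Assay buffer: 50 mM TEA pH 7.2, 100 mM KCl, 10 mM MgCl2, 0.05% BSA, 0.01% Tween-20. Pyruvate kinase from T. brucei plus substrate met compound, then ADP (130 uM final). Luminescence was read post 45 min RT.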
RE007 growth inh = less growth of the S. pombe RE007 Vpr strain; S. pombe RE007 Vpr strain, BacTiter-Glo ATP luminescence, 24 h; Potency, µM (titrated, usually from 92.2 µM), without a hit: top-dose activity change, negative = less growth, usual class: inhibitors; 360,000 tested, 0.21% active; AID 651644; active = well fitted falling curve with a large enough effect; inconclusive = small, poorly fitted or top-dose-only effect; inactive = no such curve, though single readings can be large or run the other way; note: % is set by controls: 0 for no effect and ±100 for the full control effect; nearly all actives have a fitted effect of over 50% in size
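Fission yeast RE007 carrying one integrated HIV-1 vpr copy, seeded at OD 0.01 in PMG+AL medium with 23 nL pinned compound. Grown 24 h at 30 degrees; viability read by BacTiter-Glo luminescence after 5 min.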
Active calls of the source: *. Unless noted, calls come from the whole dose curve; as a rule, active = well fitted curve in the direction sought with a large enough effect; inconclusive = small, poorly fitted or top-dose-only effect, or another doubt; inactive = no such curve, though single readings can be large; an effect the other way counts as inactive or inconclusive. Potency is the fitted concentration of half-maximal effect.

What do the screens show for `COc1ccc(CNC(=O)C(=O)NCC(c2cccs2)S(=O)(=O)c2ccc(C)cc2)cc1` (stereo unspecified)?
Sm TGR inh: 40µM*; Tb PYK inh: 3%

How did C#CCOCCOCCOCCNc1nc(N2CCN(C(=O)C([C@@H](C)CC)n3cc(C(N)CC(C)C)nn3)CC2)nc(N2CCN(C(=O)[C@H](CCC(=O)O)n3cc(C(N)[C@H](C)CC)nn3)CC2)n1 (stereo partly specified) do in these assays?
NS1 function inh: 4%; Sm TGR inh: -25%; LmPK inhibitor: 0%; SARS PLP yeast: 0%; Tb PYK inh: 5%; RE007 growth inh: 5%

How did O=[N+]([O-])c1ccc(O)c(C=Nc2ccc3oc(Cc4ccc(Cl)cc4)nc3c2)c1 do in these assays?
Sm TGR inh: 50µM*; LmPK inhibitor: 0%; SARS PLP yeast: 1%

Results for CCOC(=O)[C@]12Cc3ccc(C)cc3[C@H]1N(C1CCCCC1)C(=O)c1cc(OC)ccc12 ?
Tb PYK inh: -11%; RE007 growth inh: 16µM*

What do the screens show for `COc1cccc(-c2nc(CS(=O)CC(=O)NCc3ccccc3Cl)c(C)o2)c1` (stereo unspecified)?
NS1 function inh: -7%; Sm TGR inh: 32µM*; LmPK inhibitor: 8%; SARS PLP yeast: 9%; Tb PYK inh: 0%; RE007 growth inh: 4%

Results for N=C1Sc2ccccc2C2=NCCCN12 ?
NS1 function inh: -25%

How did O=C(N1CCCCC1)C12CC3CC(CC(C3)C1)C2 do in these assays?
NS1 function inh: -3%; Sm TGR inh: -3%; LmPK inhibitor: 2%; SARS PLP yeast: -18%; Tb PYK inh: -5%; RE007 growth inh: 16%

What do the screens show for `COc1ccc(N2Cc3ccccc3C2)cc1Cl`?
NS1 function inh: -6%; Sm TGR inh: 32µM*; LmPK inhibitor: -11%; SARS PLP yeast: 1%; Tb PYK inh: -1%; RE007 growth inh: -17%

How did CCCOc1ccc(-c2nnc(N)s2)cc1 do in these assays?
NS1 function inh: -10%; Sm TGR inh: 2%; LmPK inhibitor: -23%; SARS PLP yeast: -7%; Tb PYK inh: -7%; RE007 growth inh: -18%

What do the screens show for `Cc1cccc(NC(=O)CCS(=O)(=O)c2ccc3c(c2)oc(=O)n3C)c1`?
NS1 function inh: -3%; Sm TGR inh: inconclusive; LmPK inhibitor: -9%; SARS PLP yeast: -1%; Tb PYK inh: -2%; RE007 growth inh: 9%

Results for COc1ccc(Nc2nc(N)nc(CCl)n2)cc1 ?
NS1 function inh: 2%; Sm TGR inh: 35µM*; LmPK inhibitor: -14%; SARS PLP yeast: 0%; Tb PYK inh: 0%; RE007 growth inh: 20%

Results for Cc1cc(/C(N)=N/OC(=O)c2ccccc2Cl)no1 ?
NS1 function inh: -5%; Sm TGR inh: 2%; LmPK inhibitor: 22µM*; SARS PLP yeast: -1%; Tb PYK inh: inconclusive; RE007 growth inh: -16%

Results for CCN(CC)C1=N/C(=C\c2ccco2)C(=O)N1c1ccccc1 ?
NS1 function inh: -5%; Sm TGR inh: 45µM*; LmPK inhibitor: 1%; SARS PLP yeast: -8%; Tb PYK inh: -5%; RE007 growth inh: -9%

Results for CCCCOc1ccc(C2=NC(c3ccncc3)=Nc3ccc(Br)cc3N2)cc1 ?
Sm TGR inh: -9%; Tb PYK inh: 4%

Results for O=C(NCc1ccc(F)cc1)c1ccc(S(=O)(=O)N2CCCCC2)cc1 ?
Sm TGR inh: -6%; SARS PLP yeast: -8%; Tb PYK inh: 2%; RE007 growth inh: -4%

How did O=C(Nc1nccs1)c1cn(-c2ccccc2)nc1-c1ccccc1 do in these assays?
NS1 function inh: 21%; Sm TGR inh: 10%; LmPK inhibitor: -2%; SARS PLP yeast: inconclusive; Tb PYK inh: -23%; RE007 growth inh: 4%

Results for CC(C)C1NC2(C(=O)c3ccccc3C2=O)C2C(=O)N(c3ccc(F)cc3)C(=O)C12 (stereo unspecified) ?
NS1 function inh: 11%; Sm TGR inh: 2µM*; LmPK inhibitor: 1%; SARS PLP yeast: -16%; Tb PYK inh: -2%; RE007 growth inh: 0%

Results for COc1ccccc1-c1ccc(/C=C2/C=C(CC(C)C)OC2=O)o1 ?
NS1 function inh: -18%; Sm TGR inh: 35µM*; LmPK inhibitor: 1%; SARS PLP yeast: -2%; Tb PYK inh: -11%; RE007 growth inh: -26%

What do the screens show for `COc1cc([N+](=O)[O-])ccc1NC(=O)Nc1ccc(C(=O)N2CCCC2)cc1`?
NS1 function inh: 1%; Sm TGR inh: inconclusive; LmPK inhibitor: -2%; SARS PLP yeast: 13%; Tb PYK inh: -6%; RE007 growth inh: -7%

How did CS(=O)(=O)N(CCC#N)Cc1ccc(/C=C2\C(=O)Nc3ccccc32)o1 do in these assays?
Sm TGR inh: -33%; LmPK inhibitor: 1%; SARS PLP yeast: 3%; Tb PYK inh: -1%; RE007 growth inh: 36%

Results for COc1ccc(C(=O)/C(=C/O)N=Nc2ccc(F)cc2)cc1 ?
Sm TGR inh: 1%; LmPK inhibitor: -2%; SARS PLP yeast: -19%; Tb PYK inh: -25%; RE007 growth inh: -48%

Results for O=C(O)c1ccc2c3c(ncnc13)-c1ccccc1C2=O ?
NS1 function inh: -174%; Sm TGR inh: 50µM*; LmPK inhibitor: -1%; SARS PLP yeast: -9%; Tb PYK inh: 2%; RE007 growth inh: inconclusive

What do the screens show for `COc1ccc2nc3sc(C(=O)Nc4cc(Cl)c(OC)cc4OC)cc3cc2c1`?
Sm TGR inh: -10%; Tb PYK inh: -1%

Results for COc1ccc(NS(=O)(=O)c2cccc3nonc23)c(OC)c1 ?
NS1 function inh: inconclusive; Sm TGR inh: 18µM*; LmPK inhibitor: 2%; SARS PLP yeast: 8%; Tb PYK inh: -2%; RE007 growth inh: -13%

What do the screens show for `Clc1ccc(CSc2ncnc3c2ncn3[C@@H]2CCCCO2)cc1`?
NS1 function inh: -6%

What do the screens show for `COC(=O)c1ccc(C2Nc3ccc(/C(C)=N/NC(=O)C(OC)c4ccccc4)cc3C3C=CCC32)cc1` (stereo unspecified)?
NS1 function inh: inconclusive; Sm TGR inh: 7.9µM*; LmPK inhibitor: -6%; SARS PLP yeast: 2%; Tb PYK inh: inconclusive; RE007 growth inh: 10%

How did N/C(=N\OC(=O)c1ccc(F)cc1)c1nonc1N do in these assays?
NS1 function inh: 9%; Sm TGR inh: 7%; LmPK inhibitor: 14µM*; SARS PLP yeast: -7%; Tb PYK inh: inconclusive; RE007 growth inh: inconclusive

What do the screens show for `Cc1ccc(CC2CC(=O)N(c3ccc(C)cc3)C2=O)cc1` (stereo unspecified)?
NS1 function inh: 1%; Sm TGR inh: 11%; LmPK inhibitor: 0%; SARS PLP yeast: -1%; Tb PYK inh: 1%; RE007 growth inh: 13%

How did CCOC(=O)/C(=C/c1ccco1)NC(=O)c1ccc(Br)o1 do in these assays?
NS1 function inh: -1%; Sm TGR inh: 18µM*; LmPK inhibitor: -2%; SARS PLP yeast: 1%; Tb PYK inh: -9%; RE007 growth inh: 12%
